FLuc inh: Firefly luciferase inhibition profiling of diverse chemical library using quantitative high-throughput screening; Luciferin 4-monooxygenase (Photinus pyralis), P08659; purified P. pyralis luciferase, luminescence, biochemical; Potency, µM (series often up to 115 µM), most hits filed as inhibitors; 76,000 tested, 2.5% active; also: % is scaled to controls: 0 for no effect and ±100 for the full control effect; nearly all actives have a fitted effect of over 65% in size
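Cell-free enzyme assay, 10nM P. pyralis luciferase, luciferin and ATP each at 10uM. Inhibition profiled over a 6-point titration, read as luminescence.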
NPR1 antag: Natriuretic polypeptide receptor (hNpr1) antagonism - Primary qHTS. 76,000 tested, 1.6% active. Potency, µM (top dose mostly 46.3 µM), for inactives: at the highest dose activity change, negative = inhibition, usual class: inhibitors. HEK293 hNpr1 GloSensor cGMP, ANP-stimulated luminescence. Atrial natriuretic peptide receptor 1 (Homo sapiens), P16066; calls by dose curve; also: % is scaled to controls: 0 for no effect and ±100 for the full control effect; nearly all actives have a fitted effect of over 60% in size
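Compound pre-incubated 30 min at room temperature on GloSensor-loaded HEK293 cells stably carrying hNpr1 and the pGS-40F cGMP biosensor. Stimulation uses hNppA at 0.1 nM final; luminescence is taken at baseline and 20 min post-agonist.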
3T3 cytotox: Cytotoxic Profiling in NIH 3T3 Cell Line of Diverse Libraries Using Quantitative High-Throughput Screening; NIH 3T3 viability, CellTiter-Glo ATP luminescence, 48-72 h; Potency, µM (doses to about 96.7 µM), for the others: at the highest dose activity change, negative = cytotoxicity, most hits filed as inhibitors; 94,000 tested, 4.3% active; AID 1345082, 2018; also: % is scaled to controls: 0 for no effect and ±100 for the full control effect; nearly all actives have a fitted effect of over 55% in size
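Mouse fibroblast NIH 3T3 cells, 400 per well, received compound via pintool and were incubated for 48 or 72 hr prior to CellTiter-Glo ATP luminescence measurement.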
HEK293 tox: Cytotoxic Profiling in HEK 293 Cell Line of Diverse Libraries Using Quantitative High-Throughput Screening. 94,000 tested, 6.6% active. AID 1345083, 2018. HEK 293 viability, ATP luminescence (CellTiter-Glo), 48-72 h. Potency, µM (titrated, usually from 115 µM), inactives show at the highest dose activity change, negative = cytotoxicity, usual class: inhibitors; also: % is scaled to controls: 0 for no effect and ±100 for the full control effect; nearly all actives have a fitted effect of over 60% in size
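qHTS cytotoxicity; HEK 293, 250 cells/well; compound pinned; 48 or 72 hr, 37 degree Celsius, 5% CO2, 95% humidity; CellTiter-Glo, 10 min RT; luminescence (ATP).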
Npr1 antag conf: Natriuretic polypeptide receptor (hNpr1) antagonism - Confirmation. HEK293 hNpr1 cGMP GloSensor luminescence, ANP-stimulated. AID 1347044, 2019. 1,400 tested, 76% active. shares compounds with NPR1 antag. Potency, µM (titrated, usually from 57.6 µM), without a hit: at the top dose activity change, negative = inhibition, usual class: inhibitors; calls by dose curve; also: nearly all actives have a fitted effect of over 70% in size
NPR2 antag: Natriuretic polypeptide receptor (hNpr2) antagonism - Subtype selectivity assay | Potency, µM (titrated, usually from 57.6 µM), for the others: at the highest dose activity change, negative = inhibition, hits mostly inhibitors | shares compounds with NPR1 antag | HEK293 hNpr2 GloSensor cGMP luminescence, CNP-stimulated | 1,400 tested, 67% active | AID 1347046, 2019; calls by dose curve; also: nearly all actives have a fitted effect of over 70% in size
FLuc inh counter: Natriuretic polypeptide receptor (hNpr1) antagonism - Confirmation firefly luciferase (FLuc) inhibition counterscreen | AID 1347047, 2019 | shares compounds with NPR1 antag | Potency, µM (doses to about 57.6 µM), inactives show at the top dose activity change, negative = inhibition, usual class: inhibitors | 1,400 tested, 0.7% active | purified FLuc enzyme, luminescence, Km substrate; also: 0% is about no effect
GloSensor ctrl: Natriuretic polypeptide receptor (hNpr1) antagonism - Counterscreen GloSensor control cell line. shares compounds with NPR1 antag. AID 1347051, 2019. 1,400 tested, 69% active. HEK293 GloSensor cGMP, SNP-stimulated, luminescence. Potency, µM (top dose mostly 57.6 µM), for inactives: top-dose activity change, negative = inhibition, most hits filed as inhibitors; calls by dose curve; also: % is scaled to controls: 0 for no effect and ±100 for the full control effect; nearly all actives have a fitted effect of over 70% in size
An asterisk follows results filed as active; i = inactive; ? = inconclusive; nt = no result shown; [ ] = dose if it differs, or a comment. Only some compounds are listed: those with a hit (about 11% of all), similar ones and a draw of the others. Unless noted, calls follow the shape of the dose curve; as a rule, active = well fitted curve in the direction sought with a large enough effect; inconclusive = small, poorly fitted or top-dose-only effect, or another doubt; inactive = no such curve, though single readings can be large; an effect the other way counts as inactive or inconclusive. Potency is read from the fitted curve at half-maximal effect.

SMILES | FLuc inh | NPR1 antag | 3T3 cytotox | HEK293 tox | Npr1 antag conf | NPR2 antag | FLuc inh counter | GloSensor ctrl
Cc1cc2cc(-c3c(C)noc3C)nc(NC3CC3)c2o1 | i | 2%[70.6 µM] | ? | ? | nt | nt | nt | nt
CCCOCCNC(=O)c1c(C)noc1-c1ccc(OC(F)(F)F)cc1 | i | -10% | -23% | ? | nt | nt | nt | nt
COc1ccccc1C(=O)N1CC(Oc2ccc(-c3nc(-c4ccccc4)no3)cc2)C1 | i | 11µM* | ? | ? | 24µM* | 24µM* | -25% | 22µM*
COc1ccc(Nc2cnc3ccc(N(C)Cc4cccnc4)nn23)cc1 | i | -15%[70.6 µM] | ? | ? | nt | nt | nt | nt
CN1c2cc(C(=O)NCc3ccc(Cl)cc3)ccc2C(=O)N2CCCCCC21 (stereo not drawn) | i | -1% | ? | ? | nt | nt | nt | nt
Cc1noc(C)c1C(=O)N1CCC2(CC1)CC(NC(=O)NC(C)C)c1ccccc12 (stereo not drawn) | nt | nt | -1% | i | nt | nt | nt | nt
COc1ccc(NC(=O)c2cc3n(n2)CC(c2ccc(Br)cc2)OC3)cc1OC (stereo not drawn) | i | ? | ? | 45µM* | ? | -25% | -2% | ?
Cc1cccc(NC(=O)Cn2c(N(C)Cc3ccccc3)nc(C)cc2=O)c1 | i | 20µM* | ? | ? | 22µM* | 22µM* | -2% | 22µM*
COc1ccccc1CNC(=O)C1CN(C2CCCC2)C(=O)N1 (stereo not drawn) | nt | nt | -17%[138 µM] | -25%[172 µM] | nt | nt | nt | nt
O=C(c1nc2cccnc2n(C2CCCC2)c1=O)N1CCN([S+](=O)([O-])c2cccs2)CC1 | nt | nt | -22% | ? | nt | nt | nt | nt
C[S+](=O)([O-])N1Cc2ccccc2CC2(CCCN(CC3CCCCC3)C2)C1 (stereo not drawn) | nt | nt | i | -17% | nt | nt | nt | nt
O=S(=O)(c1ccc(Cl)cc1)N1CCOC[C@H](Oc2ccc(C(F)(F)F)cc2)C1 | i | -24% | ? | ? | ? | ? | 4% | ?
O=C(c1ccc(F)cc1)N1CCC(n2cc(-c3nc(-c4ccccc4)no3)nn2)CC1 | i | ? | ? | ? | ? | ? | -17% | 24µM*
O=C1Nc2ccccc2CN(CC2CCCCC2)C12CCNCC2 | nt | nt | ? | 35µM* | 19µM* | 6.1µM* | 3% | -21%
COc1ccc(CNC[C@H]2Cn3c(-c4ccc(Cl)cc4)cnc3CO2)cc1 | i | 25µM* | 32µM* | 56µM* | 31µM* | 35µM* | 1%[86.2 µM] | ?
CNC(C)c1ccc(OC(F)(F)F)cc1 (stereo not drawn) | nt | nt | i | i | nt | nt | nt | nt

Bioassay records: PubChem BioAssay, National Center for Advancing Translational Sciences (NCATS)
